Inconclusive results are not listed. The source made the active and inactive calls. Unless noted, cut-off not given; nearly all actives show AC50 up to about 26 µM.
Legend:
[1] = viability loss in pontine glioma line – cell-based, SU-DIPG-XVII, MIPE5.0, CellTiter-Glo, qHTS, dose response (AID 1347060); details: CellTiter-Glo ATP luminescence;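 on AC50: cells exposed to compound for 48 hours before viability readout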
[2] = viability loss in pontine glioma line – cell-based, SU-DIPG-XIII, MIPE5.0, CellTiter-Glo, qHTS, dose response (AID 1347064; cut-off not given, nearly all actives have AC50 up to about 23 µM;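 on AC50: cells exposed to compound for 48 hours before the viability read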); details: CellTiter-Glo ATP luminescence
[3] = viability loss in pontine glioma line – cell-based, SU-DIPG-XXV, MIPE5.0, CellTiter-Glo, qHTS, dose response (AID 1347065); details: CellTiter-Glo ATP luminescence;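 further: cells exposed to compound for 48 hours before ATP readout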
[4] = growth inhibition of DIPG cells – cell-based, MIPE5.0 library, qHTS (AID 1347068; cut-off not given, nearly all actives have IC50 up to about 30 µM;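 on IC50: cells exposed to compound for 48 hours before viability readout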); details: SU-DIPG-XXV viability
[5] = JHH-DIPG-1 glioma cell viability, MIPE5.0 library, CellTiter-Glo luminescence, qHTS (AID 1347067); details: JHH-DIPG-1 glioma viability, CellTiter-Glo ATP luminescence;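 further: cells exposed to compound for 48 hours before readout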
[6] = viability loss with induced miR-34 in A549 – imaging, A549 dox-inducible miR-34, nuclei and caspase counts, primary screen (AID 1347080;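 active means compounds whose cell count with miR-34 switched on is under 0.7 times the count with it off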); details: A549 miR-34 inducible, Hoechst nuclei count, 48 h
[7] = MELAS cybrid and Rieske KO viability enhancers – cell-based, MELAS cybrids, Rieske KO mouse fibroblasts, CellTiter-Glo, primary screen (AID 1508586;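 active means mean z-score across replicates of 1.96 or higher in either the MELAS or the Rieske mutant cell line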;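 further: z relative to plate mean and SD of compound and empty wells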); details: low glucose
[8] = drug combination growth inhibition, ovarian cancer – cell-based, oncology-focused library, rucaparib conditional, profiling panel (AID 1508598;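 active means normalized viability below 100% at a tested concentration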); details: patient-derived ovarian cancer cells, CellTiter-Glo viability, 144 h, stronger effect = lower value
[9] = stronger effect = lower value, cell number ratio, induced over uninduced
[10] = measured here: relative caspase fold change +Dox/-Dox
[11] = measured here: total cells with miR-34 induction, stronger effect = lower value
[12] = measured here: total cells without miR-34 induction
[13] = MELAS cybrid survival, CellTiter-Glo 48 h, stronger effect = higher value
[14] = Rieske KO mouse fibroblast survival, CellTiter-Glo 72 h

N#Cc1ccnc(N2C(=O)CC[C@H]2C(=O)N(c2cncc(F)c2)[C@H](C(=O)NC2CC(F)(F)C2)c2ccccc2Cl)c1
inactive: outcome [1] | outcome [2] | outcome [3] | outcome [4]

CCN(c1cc(C#CCN2CCOCC2)cc(C(=O)NCc2c(C)cc(C)[nH]c2=O)c1C)C1CCC(N(C)CCOC)CC1 (stereo unspecified)
inactive: outcome [1] | outcome [2] | outcome [5] | outcome [4]

COc1ccc2c(C(=S)N(C)CC(=O)O)cccc2c1C(F)(F)F
inactive: outcome [1] | outcome [2] | outcome [5] | outcome [4]

CN(C)c1cccc(-c2c3c(=O)n(-c4ccccc4Cl)[nH]c3cc(=O)n2C)c1
inactive: outcome [1] | outcome [2] | outcome [5] | outcome [4]

N[C@@H]1CN(c2c(F)cc3c(=O)c(C(=O)O)cn([C@@H]4C[C@@H]4F)c3c2Cl)CC12CC2
inactive: outcome [1] | outcome [2] | outcome [5] | outcome [4]

CS(=O)(=O)Nc1cc2occ(NC=O)c(=O)c2cc1Oc1ccccc1
inactive: outcome [1] | outcome [2] | outcome [5] | outcome [4]

CN1C(N)=N[C@](C)(c2cc(NC(=O)c3ccc(F)cn3)ccc2F)CS1(=O)=O
inactive: outcome [1] | outcome [2] | outcome [5] | outcome [4]

CCn1c(=O)c(-c2ccc(-c3cncc(C)n3)cc2Cl)cc2cnc(NCCC3CCN(C)CC3)nc21
inactive: outcome [1] | outcome [2] | outcome [5]
active: IC50 [4] 1.86 µM

Cn1cc(-c2ccc3c(c2)CCN3C(=O)Cc2cccc(C(F)(F)F)c2)c2c(N)ncnc21
active: viability ([8]; at 0.000305 µM, OCI-P5x cells, with rucaparib 20 µM, 100% = cells with rucaparib alone) 89.4% | viability ([8]; at 0.000305 µM, OCI-P5x cells, without rucaparib) 96.4% | viability ([8]; at 0.00122 µM, OCI-P5x cells, with rucaparib 20 µM, 100% = cells with rucaparib alone) 90.8% | viability ([8]; at 0.00122 µM, OCI-P5x cells, without rucaparib) 99.7% | viability ([8]; at 0.00488 µM, OCI-P5x cells, with rucaparib 20 µM, 100% = cells with rucaparib alone) 92.8% | viability ([8]; at 0.0195 µM, OCI-P5x cells, with rucaparib 20 µM, 100% = cells with rucaparib alone) 98% | viability ([8]; at 0.0781 µM, OCI-P5x cells, with rucaparib 20 µM, 100% = cells with rucaparib alone) 88% | viability ([8]; at 0.313 µM, OCI-P5x cells, with rucaparib 20 µM, 100% = cells with rucaparib alone) 79.9% | viability ([8]; at 1.25 µM, OCI-P5x cells, with rucaparib 20 µM, 100% = cells with rucaparib alone) 74.9% | viability ([8]; at 5 µM, OCI-C5x cells, with rucaparib 10 µM, 100% = cells with rucaparib alone) 7.91% | viability ([8]; at 5 µM, OCI-C5x cells, without rucaparib) 79% | viability ([8]; at 5 µM, OCI-P5x cells, with rucaparib 20 µM, 100% = cells with rucaparib alone) 53% | viability ([8]; at 5 µM, OCI-P5x cells, without rucaparib) 69.3%
inactive: outcome [1] | outcome [2] | outcome [5] | outcome [4] | fold change [6, 9] 0.811 | z-score [7, 13] -0.412 | viability ([8]; at 0.000305 µM, OCI-C5x cells, with rucaparib 10 µM, 100% = cells with rucaparib alone) 120% | viability ([8]; at 0.000305 µM, OCI-C5x cells, without rucaparib) 118% | viability ([8]; at 0.00122 µM, OCI-C5x cells, with rucaparib 10 µM, 100% = cells with rucaparib alone) 116% | viability ([8]; at 0.00122 µM, OCI-C5x cells, without rucaparib) 114% | viability ([8]; at 0.00488 µM, OCI-C5x cells, with rucaparib 10 µM, 100% = cells with rucaparib alone) 116% | viability ([8]; at 0.00488 µM, OCI-C5x cells, without rucaparib) 115% | viability ([8]; at 0.00488 µM, OCI-P5x cells, without rucaparib) 101% | viability ([8]; at 0.0195 µM, OCI-C5x cells, with rucaparib 10 µM, 100% = cells with rucaparib alone) 107% | viability ([8]; at 0.0195 µM, OCI-C5x cells, without rucaparib) 114% | viability ([8]; at 0.0195 µM, OCI-P5x cells, without rucaparib) 107% | viability ([8]; at 0.0781 µM, OCI-C5x cells, with rucaparib 10 µM, 100% = cells with rucaparib alone) 106% | viability ([8]; at 0.0781 µM, OCI-C5x cells, without rucaparib) 113% | viability ([8]; at 0.0781 µM, OCI-P5x cells, without rucaparib) 101% | viability ([8]; at 0.313 µM, OCI-C5x cells, with rucaparib 10 µM, 100% = cells with rucaparib alone) 109% | viability ([8]; at 0.313 µM, OCI-C5x cells, without rucaparib) 125% | viability ([8]; at 0.313 µM, OCI-P5x cells, without rucaparib) 107% | viability ([8]; at 1.25 µM, OCI-C5x cells, with rucaparib 10 µM, 100% = cells with rucaparib alone) 123% | viability ([8]; at 1.25 µM, OCI-C5x cells, without rucaparib) 144% | viability ([8]; at 1.25 µM, OCI-P5x cells, without rucaparib) 109%
4720: cell count [6, 11]
0.484: fold change [6, 10]
-1.76: z-score [7, 14]
5820: cell count [6, 12]

CC1=C2[N-][C@H]([C@H](CC(N)=O)[C@@]2(C)CCC(=O)NC[C@@H](C)OP(=O)([O-])O[C@H]2[C@@H](O)[C@@H](n3cnc4cc(C)c(C)cc43)O[C@@H]2CO)[C@]2(C)N=C(C(C)=C3N=C(C=C4N=C1[C@@H](CCC(N)=O)C4(C)C)[C@@H](CCC(N)=O)[C@]3(C)CC(N)=O)[C@@H](CCC(N)=O)[C@]2(C)CC(N)=O.O.[Co+2]
inactive: outcome [1] | outcome [3]

COc1ccc(Cl)c(Nc2nc3ccccc3nc2NS(=O)(=O)c2cccc(NC(=O)C(C)(C)N)c2)c1
active: AC50 [1] 14.8 µM | AC50 [3] 10.5 µM

C[C@H](NC(=O)C(=O)Nc1ccccc1C(C)(C)C)C(=O)N[C@@H](CC(=O)O)C(=O)COc1c(F)c(F)cc(F)c1F
inactive: outcome [1] | outcome [4]
active: AC50 [2] 16.6 µM | AC50 [5] 2.95 µM

Nc1n[n+]([O-])c2ccccc2[n+]1[O-]
inactive: outcome [1] | outcome [2] | outcome [4]

Cc1cc2c(F)c(Oc3ncnn4cc(OCC(C)OC(=O)C(C)N)c(C)c34)ccc2[nH]1 (stereo unspecified)
0.564: fold change [6, 10]
active: AC50 [1] 16.6 µM | AC50 [2] 16.6 µM
inactive: fold change [6, 9] 1.09 | z-score [7, 13] 0.128
4460: cell count [6, 12]
4840: cell count [6, 11]
1.06: z-score [7, 14]

COc1cc(-c2cc(-c3ccc(N4CCNCC4)cc3)cnc2C)cc(OC)c1OC
inactive: outcome [1] | outcome [2] | outcome [4]

Fc1ccc(-c2csc3ncnc(NCc4ccc5c(c4)OCO5)c23)cc1
inactive: outcome [4]
active: AC50 [1] 20.9 µM | AC50 [2] 16.6 µM | AC50 [5] 18.6 µM

Cc1nc2ccc(-n3ncc(C(=O)c4cc5ccccc5[nH]4)c3N)cc2[nH]1
active: AC50 [1] 0.468 µM | AC50 [3] 0.833 µM

Cn1cnc(-c2cc3nccc(Oc4ccc(NC(=S)NC(=O)Cc5ccccc5)cc4F)c3s2)c1
4730: cell count [6, 12]
3930: cell count [6, 11]
inactive: fold change [6, 9] 0.83 | z-score [7, 13] -0.555
-0.0569: z-score [7, 14]
active: AC50 [1] 16.6 µM | AC50 [2] 18.6 µM | IC50 [4] 4.17 µM
1.19: fold change [6, 10]

Reference: PubChem BioAssay
